CYP2C9 act: activators of human CYP2C9; 1.4% of 96,000 active; activation factor at 5 µM; recombinant CYP2C9, luciferin-H conversion, luminescence; active compounds read high; factor 1 = untreated enzyme, 0 = blocked; P11712;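 active means activation factor of 2 or more for CYP2C9 at a 5 µM dose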
CD11b adhes enh: CD11b/CD18-fibrinogen binding enhancement; activation, % at 10 µM; 0.07% of 93,000 active; K562 CD11b/CD18 adhesion to fibrinogen, ATPlite luminescence;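 active means 10 µM primary screen giving 50% or more activity, confirmed by 40% or more on retest at that dose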
CYP2C19 act: increases human CYP2C19 enzyme activity; P33261; AID 1025; 96,000 tested, under 10 active; recombinant CYP2C19, luciferin-H EGE luminescence; active compounds read high; 0 = fully inhibited enzyme, 1 = untreated enzyme; activation factor at 5 µM;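 active means activation factor of at least 2 at 5 µM in the primary screen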
Target sequence (P33261 whole entry, looked up): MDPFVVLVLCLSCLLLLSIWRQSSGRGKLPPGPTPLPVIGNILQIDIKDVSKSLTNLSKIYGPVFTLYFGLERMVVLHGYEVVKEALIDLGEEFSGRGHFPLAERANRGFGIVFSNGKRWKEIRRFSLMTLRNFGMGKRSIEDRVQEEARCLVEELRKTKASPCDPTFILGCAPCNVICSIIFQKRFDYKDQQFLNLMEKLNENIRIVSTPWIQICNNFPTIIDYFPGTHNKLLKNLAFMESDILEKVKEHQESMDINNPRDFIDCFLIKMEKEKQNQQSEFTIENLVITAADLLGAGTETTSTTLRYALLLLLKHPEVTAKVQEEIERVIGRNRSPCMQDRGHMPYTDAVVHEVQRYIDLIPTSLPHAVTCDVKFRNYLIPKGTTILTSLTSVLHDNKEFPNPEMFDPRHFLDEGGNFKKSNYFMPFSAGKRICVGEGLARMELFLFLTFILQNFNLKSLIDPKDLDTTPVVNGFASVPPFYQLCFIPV
CYP2C9 inhib: inhibitors of human CYP2C9; P11712; CYP2C9 Supersomes, luciferin-H conversion, luminescence; inhibition, % at 5 µM; 20% of 96,000 active; AID 777;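 active means blocking of liver enzyme CYP2C9 beyond about 50% at 5 µM, limit read from the data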
CYP2C19 inh: inhibitors of human CYP2C19. P33261. CYP2C19 Supersomes, luciferin-H EGE luminescence, 30 min. inhibition, % at 5 µM. 21% of 96,000 active. AID 778;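 active means CYP2C19 inhibition above a set limit at 5 µM in the primary screen, cut at about 50% in these data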
CD11b adhes inh: blocks human CD11b/CD18 adhesion to fibrinogen | P05107+P11215 | K562 CD11b/CD18 adhesion to fibrinogen, ATPlite luminescence; Mn2+ added to activate the integrin | inhibition, % at 10 µM | 0.54% of 93,000 active | AID 1497;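 active means primary inhibition of 50% or more at 10 µM, then 40% or more on retest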
Numbers stand for hits; 0 = inactive; - = no result given. Most compounds without a hit are left out; they make up all but 28% or so of the library.

SMILES	CYP2C9 act	CD11b adhes enh	CYP2C19 act	CYP2C9 inhib	CYP2C19 inh	CD11b adhes inh
O=C(O)CC(c1ccc(Cl)cc1)n1cccc1 (stereo not drawn)	0	-	0	0	0	-
Cc1cc(Cl)ccc1OCCCC(=O)NC1CCN(C)CC1	0	0	0	0	0	0
Cc1cc(NC(=O)COC(=O)C2CCN(S(=O)(=O)c3ccc(Cl)cc3)CC2)no1	0	0	0	62	0	0
CN1CCN(C(=O)c2ccc3c(=O)n(Cc4ccco4)c(=S)[nH]c3c2)CC1	0	0	0	0	0	0
Cc1c(N2C(=O)CS/C2=N\N=C\c2ccc(Br)cc2)c(=O)n(-c2ccccc2)n1C	0	-	0	0	0	-
Cc1nn(Cc2ccccc2)c(N)c1-c1ccccc1	0	0	0	0	63	0
Cc1cc2nc(C)c(Cc3ccccc3)c(=O)n2[nH]1	2.3	0	0	0	0	0
CCOc1ccc(-c2nc(C#N)c(NCc3ccc4c(c3)OCO4)o2)cc1	0	0	0	0	0	0
CCOC(=O)c1sc2ncnc(OC)c2c1C	0	0	0	0	0	0
Cc1ccc(-c2nc(SCC(N)=O)c(C#N)c3c2CCCC3)cc1	0	0	0	0	65	0
Cc1ccc(NC(=O)CCC(=O)NNC(=O)C(c2ccccc2)c2ccccc2)c(C)c1	0	0	0	0	0	0
O=C(NCc1cccs1)c1ccc([N+](=O)[O-])cc1	-	0	-	-	-	-
COc1cc(/C=C(/C#N)c2nc3ccccc3[nH]2)ccc1Oc1ncccc1[N+](=O)[O-]	0	-	0	66.0	62.4	-
COc1ccc(CNC(=O)Oc2ccccc2)cc1Cl	2.4	0	0	0	62.9	0
Cc1[nH]c2ccccc2c1/C=C(\C#N)S(=O)(=O)c1ccccc1	0	0	0	67.4	0	0
Cn1nc(-c2ccccc2)c(C(=O)Nc2ccc(C(F)(F)F)cc2)c1Cl	0	0	0	0	0	0
Cc1ccc(-n2c(C)cc(/C=C3/C(=N)N4C(c5ccccc5)=CSC4=NC3=O)c2C)cc1	-	0	-	-	-	0
COc1ccc(CNC(=O)Cn2nc(C(F)(F)F)c3c2CCC3)cc1	3	0	0	0	0	-
CCN(CC)S(=O)(=O)c1ccc(C(=O)NCCc2cc3c(OC)ccc(OC)c3[nH]c2=O)cc1	0	-	0	84.6	0	-
CC1CC(C)CN(c2ccc(-n3cnnn3)cc2[N+](=O)[O-])C1 (stereo not drawn)	0	-	0	0	64.0	-
COc1ccc(NC(=O)c2ccc(CN3CCN(c4ccccc4)CC3)cc2)cc1OC	0	0	0	0	0	0
Cc1cccc(N=C2NC(=O)/C(=C3/C(=O)N(C)c4ccccc43)S2)c1C	0	0	0	93	50	0
CCN1CCN(C(=O)CSc2cc(=O)n(CC)c3ccccc23)CC1	0	0	0	0	0	0
Cc1ccc(S(=O)(=O)/N=C(/Nc2c(C)n(C)n(-c3ccccc3)c2=O)c2ccc(Cl)cc2)cc1	0	-	0	0	0	-
CC(CC(=O)Nc1cc([N+](=O)[O-])ccc1Cl)c1ccccc1 (stereo not drawn)	0	0	0	0	51.4	0
SMILES	CYP2C9 act	CD11b adhes enh	CYP2C19 act	CYP2C9 inhib	CYP2C19 inh	CD11b adhes inh
Cc1cc(NC(=O)c2cccc(S(=O)(=O)N3CCCCCC3)c2)no1	0	0	0	0	0	0
Cc1ccc2[nH]c(C(=O)O)c(NC(=O)CN3CCN(c4cccc(C)c4C)CC3)c2c1	0	0	0	82.7	0	0
Cc1cccnc1Nc1nc(-c2ccc(O)c(O)c2)cs1	0	0	0	76	66	0
COCCNC(=O)CSc1nc2cc(OC)c(OC)cc2c(=O)n1Cc1ccco1	0	0	0	82.8	0	0
CCOc1ccc2c(c1)C(C)=CC(C)(C)N2C(=O)Nc1ccccc1	0	0	0	0	60.7	0
Cc1cc(NC(=O)c2cc([N+](=O)[O-])cc([N+](=O)[O-])c2)n(-c2ccccc2)n1	-	0	-	-	-	0
COc1ccc(Br)cc1CNC(=O)Nc1cccs1	0	0	0	67	76	0
O=S(=O)(c1ccccc1)N(C1=NCCS1)S(=O)(=O)c1ccccc1	0	0	0	0	0	0
CCC(=O)OCCNc1cc(Sc2nccn2C)c2nonc2c1[N+](=O)[O-]	-	0	-	-	-	0
CCn1c(SCC(=O)NCCc2ccc(Cl)cc2)nnc1-c1cccs1	0	0	0	81	78	0
O=C(OCn1nnc2ccccc2c1=O)C1CCCCC1	0	0	0	53	72	0
CCOc1cc(CNCCCN2CCOCC2)cc(Br)c1OCC(=O)Nc1cccc(C(F)(F)F)c1	0	0	0	0	0	0
COc1cc(-c2nc(-c3ccccc3)c(-c3cccs3)[nH]2)cc(OC)c1OC	0	0	0	0	0	0
Cc1ccc(-c2csc3nnc(SCC(=O)Nc4cccc(C)n4)n23)cc1	0	0	0	53	57	0
COc1ccccc1NC(=O)CN1CCC(C(=O)c2ccc(F)cc2)CC1	0	-	0	0	52	-
CS(=O)(=O)N(CC(=O)N1CCN(Cc2ccccc2)CC1)Cc1ccccc1	0	0	0	0	0	0
Cc1cc(SCC(=O)N2CCCC2)nc2ccccc12	0	0	0	0	0	0
Cc1ccc(N2CC(C(=O)Nc3cc(C)ccc3F)CC2=O)cc1 (stereo not drawn)	0	0	0	90.4	75.0	0
O=c1[nH]c2cc3c(cc2cc1C(c1nnnn1Cc1ccccc1)N1CCCCCC1)OCCO3 (stereo not drawn)	0	0	0	0	0	0
COc1ccc(NS(=O)(=O)c2cccc(NC(=O)CCC(=O)c3ccc(Cl)cc3)c2)cc1	-	0	-	-	-	0
O=C(CSc1nc(-c2ccccc2)cs1)N1CCN(C(=O)c2ccco2)CC1	0	0	0	0	61.7	0
CN1CCN(S(=O)(=O)c2cccc(C(=O)NC3CCCc4ccccc43)c2)CC1 (stereo not drawn)	0	0	0	0	0	0
Cc1cc(C)nc(NC(=O)CSc2nc3cc(Cl)ccc3s2)n1	2.7	0	0	0	0	0
CCN1CCc2c(C#N)c(N3CCOCC3)nc(NCCO)c2C1	0	0	0	0	0	0
CCOC(=O)c1cc2sc(C)cc2n1CC(=O)N(CC)CC	0	-	0	0	54	-
CCc1cc2c(=O)n(CC)c(SC(C)C(=O)Nc3c(C)n(C)n(-c4ccccc4)c3=O)nc2s1 (stereo not drawn)	0	0	0	0	0	0
COc1ccc(CCNC(=O)Cn2cnc3c(cnn3-c3ccccc3Cl)c2=O)cc1OC	0	0	0	0	0	0
Cc1ccc(N2CC(C(=O)Nc3ccncc3)CC2=O)cc1 (stereo not drawn)	0	0	0	98.6	97.6	0
COc1ccc(C)cc1S(=O)(=O)NC1CCCC1	0	0	0	0	83.4	0

Screens deposited in PubChem by Sanford-Burnham Center for Chemical Genomics.
